Source: PubChem BioAssay (NCATS)
Inconclusive results are not listed. Active and inactive are the calls of the source. Unless noted, calls come from the whole dose curve; as a rule, active = well fitted curve in the direction sought with a large enough effect; inconclusive = small, poorly fitted or top-dose-only effect, or another doubt; inactive = no such curve, though single readings can be large; an effect the other way counts as inactive or inconclusive.

How the values were obtained:
[1] = qHTS for Activators of Parkin Expression: LOPAC Validation Assay (NLuc Reporter) (AID 720572)
Procedure, shortened: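 NLuc signal, read 10 min after reagent and following a prior FLuc read, is normalized to DMSO (0) and positive controls (100%). Cells: neuronal Parkin-promoter coincidence reporter line; compounds tested 7-point, 24 h, 37 C, 5% CO2.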

[2] = qHTS for Activators of Parkin Expression: LOPAC Validation Assay (FLuc Reporter) (AID 720573)
Procedure, shortened: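 Neuronal cell line stably carrying FLuc/NLuc coincidence reporter under Parkin promoter; cells plated 24 h, then compounds added in 7-point dose response for 24 h at 37 C. FLuc luminescence read; normalized to DMSO and positive control (100%).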

[3] = biological target: T1, Hexokinase-4 (Homo sapiens) + Glucokinase regulatory protein (Homo sapiens) (UniProt P35557+Q14397); assay: qHTS assay for inhibitors of recombinant human GCK-GKRP interaction: Diaphorase-coupled assay (AID 743205)
T1 sequence (P35557 whole entry, looked up): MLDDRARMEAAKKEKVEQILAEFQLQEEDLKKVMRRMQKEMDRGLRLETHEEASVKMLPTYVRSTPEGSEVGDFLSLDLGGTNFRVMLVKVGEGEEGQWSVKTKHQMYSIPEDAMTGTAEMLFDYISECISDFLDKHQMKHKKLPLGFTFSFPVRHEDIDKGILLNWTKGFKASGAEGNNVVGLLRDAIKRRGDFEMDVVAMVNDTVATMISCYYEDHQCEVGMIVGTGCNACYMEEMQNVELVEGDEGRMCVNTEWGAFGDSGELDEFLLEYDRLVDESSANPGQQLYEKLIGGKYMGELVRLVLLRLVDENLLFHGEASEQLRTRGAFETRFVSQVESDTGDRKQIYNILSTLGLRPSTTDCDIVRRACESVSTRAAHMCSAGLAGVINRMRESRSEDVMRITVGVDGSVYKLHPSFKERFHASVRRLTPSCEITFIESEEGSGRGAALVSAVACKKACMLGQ
T1 sequence (Q14397 whole entry, looked up): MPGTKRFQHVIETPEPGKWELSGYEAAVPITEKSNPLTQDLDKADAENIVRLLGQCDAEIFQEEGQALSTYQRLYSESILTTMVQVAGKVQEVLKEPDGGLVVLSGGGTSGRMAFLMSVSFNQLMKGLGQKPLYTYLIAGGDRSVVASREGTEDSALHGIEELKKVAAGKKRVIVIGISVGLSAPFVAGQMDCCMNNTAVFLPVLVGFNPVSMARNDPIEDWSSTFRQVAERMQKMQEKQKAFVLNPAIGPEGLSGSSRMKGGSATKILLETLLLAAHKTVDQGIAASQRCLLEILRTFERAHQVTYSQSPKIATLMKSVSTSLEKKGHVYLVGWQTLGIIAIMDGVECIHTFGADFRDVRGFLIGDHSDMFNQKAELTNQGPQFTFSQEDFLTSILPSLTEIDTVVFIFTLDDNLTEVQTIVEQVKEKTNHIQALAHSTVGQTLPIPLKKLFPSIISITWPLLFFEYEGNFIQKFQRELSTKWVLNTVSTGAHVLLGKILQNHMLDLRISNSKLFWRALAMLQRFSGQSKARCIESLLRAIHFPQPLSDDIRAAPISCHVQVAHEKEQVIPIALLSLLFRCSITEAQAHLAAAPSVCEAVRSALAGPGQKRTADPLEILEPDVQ
Procedure, shortened: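 GST-GCK (10 nM) with FLAG-GKRP (10 nM), 5 mM glucose and 0.4 mM ATP in pH 7.6 Hepes; compounds preincubated 20 min with substrate. G6PDH/diaphorase coupling converts resazurin to resorufin, read kinetically (ex 525/em 590 nm) for 30 min.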

[4] = biological target: T1, Hexokinase-4 (Homo sapiens) + Glucokinase regulatory protein (Homo sapiens); assay: qHTS assay for inhibitors of recombinant human GCK-GKRP interaction: ADP-Glo assay (AID 743206);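 note: plate controls were DMSO plus enzyme for no effect and no enzyme for full effect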
Procedure, shortened: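 Pin-transferred compounds meet a 15 nM GST-GCK/15 nM FLAG-GKRP/2 uM S6P mix (dispense concentrations). ATP is then added to 0.4 mM final with 5 mM glucose, and the reaction runs 60 min at room temperature. ADP is quantified luminescently.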

[5] = biological target: T1, Hexokinase-4 (Homo sapiens) + Glucokinase regulatory protein (Homo sapiens); assay: qHTS assay for inhibitors of recombinant human GCK-GKRP interaction: HTRF assay (AID 743207);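 note: 0% = DMSO with GCK present and -100% = DMSO wells lacking GCK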
Procedure, shortened: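 GST-GCK and FLAG-GKRP (5 nM each) were combined with 2 uM S6P in pH 7.1 Hepes/MgCl2/KCl/DTT buffer, then compound and anti-FLAG XL665/anti-GST K antibodies were added. After 60 min at room temperature, HTRF 665/615 nm emission was read.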

[6] = qHTS Assay for Identifying Gametocytocidal Compounds (AID 743244);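 note: % is set by controls: 0 for no effect and ±100 for the full control effect; actives lower the fluorescent signal which means gametocytes are killed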; conditions: P. falciparum 3D7 stage III-V gametocytes, alamarBlue, 72 h; max response: stronger effect = lower value
Procedure, shortened: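 Stage III–V gametocytes of P. falciparum 3D7 were seeded at 20,000 cells/well onto pre-dispensed compounds. After 72 h, 37 °C, 5% CO2, alamarBlue was added for another 24 h.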

[7] = Natriuretic polypeptide receptor (hNpr1) antagonism - Pilot counterscreen GloSensor control cell line (AID 1347045; calls by dose curve; note: series mostly up to about 38 µM; % is set by controls: 0 for no effect and ±100 for the full control effect)
Procedure, shortened: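 Control counterscreen: luciferase cGMP-biosensor HEK293 cells (no Npr1) received compound for 30 min at room temperature after GloSensor substrate loading. Luminescence was measured before and 20 min after soluble guanylyl cyclase activation by 50 uM nitroprusside.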

[8] = biological target: Atrial natriuretic peptide receptor 1 (Homo sapiens) (UniProt P16066); assay: Natriuretic polypeptide receptor (hNpr1) antagonism - Pilot screen (AID 1347049; calls by dose curve;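 note: agonist-evoked cGMP luminescence read 20 min after hNppA addition; series mostly up to about 58 µM; % is set by controls: 0 for no effect and ±100 for the full control effect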)
Sequence of Atrial natriuretic peptide receptor 1 (Homo sapiens) (P16066 whole entry, looked up): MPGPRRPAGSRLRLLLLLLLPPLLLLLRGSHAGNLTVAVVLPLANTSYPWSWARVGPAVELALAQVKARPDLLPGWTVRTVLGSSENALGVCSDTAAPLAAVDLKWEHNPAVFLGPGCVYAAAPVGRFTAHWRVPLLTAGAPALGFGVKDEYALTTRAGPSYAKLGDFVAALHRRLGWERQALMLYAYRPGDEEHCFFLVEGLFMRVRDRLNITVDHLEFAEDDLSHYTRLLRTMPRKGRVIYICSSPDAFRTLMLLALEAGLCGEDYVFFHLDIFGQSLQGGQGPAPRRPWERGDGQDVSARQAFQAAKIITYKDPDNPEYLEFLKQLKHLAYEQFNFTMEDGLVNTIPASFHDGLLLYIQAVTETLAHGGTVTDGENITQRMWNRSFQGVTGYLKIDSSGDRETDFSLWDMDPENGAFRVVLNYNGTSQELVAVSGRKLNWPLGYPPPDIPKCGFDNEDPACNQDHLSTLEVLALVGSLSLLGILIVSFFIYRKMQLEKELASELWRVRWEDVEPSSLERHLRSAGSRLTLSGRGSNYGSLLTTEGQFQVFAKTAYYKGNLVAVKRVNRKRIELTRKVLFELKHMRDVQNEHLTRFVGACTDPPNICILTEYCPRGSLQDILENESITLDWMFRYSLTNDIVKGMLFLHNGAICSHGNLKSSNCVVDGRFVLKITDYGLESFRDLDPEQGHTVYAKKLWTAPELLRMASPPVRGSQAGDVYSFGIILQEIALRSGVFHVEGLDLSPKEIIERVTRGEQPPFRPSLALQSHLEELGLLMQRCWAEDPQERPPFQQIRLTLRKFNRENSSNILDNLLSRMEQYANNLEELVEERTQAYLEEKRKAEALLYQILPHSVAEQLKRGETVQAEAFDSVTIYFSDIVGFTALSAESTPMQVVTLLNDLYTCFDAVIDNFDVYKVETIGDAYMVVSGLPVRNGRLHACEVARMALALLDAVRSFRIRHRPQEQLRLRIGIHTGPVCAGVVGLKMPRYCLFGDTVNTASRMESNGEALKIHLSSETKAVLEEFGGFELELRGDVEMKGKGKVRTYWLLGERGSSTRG
Procedure, shortened: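 cGMP-sensor HEK293/hNpr1 cells, 1500/well, plated overnight at 37C. 2% GloSensor reagent, 2 h RT. Compound (23 nL pin transfer) 30 min RT, baseline luminescence pre-read. 0.1 nM hNppA, 20 min RT, post-read.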

[9] = biological target: Atrial natriuretic peptide receptor 2 (Homo sapiens) (UniProt P20594); assay: Natriuretic polypeptide receptor (hNpr2) antagonism - Pilot subtype selectivity assay (AID 1347050; calls by dose curve; note: % is set by controls: 0 for no effect and ±100 for the full control effect)
Procedure, shortened: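 Luminescence from a genetically encoded cGMP luciferase biosensor in hNpr2-expressing HEK293 cells is read before and 20 min after adding 1 nM hNppC. Test compounds, in interplate 1:5 titrations, are added 30-50 min ahead of the agonist.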

[10] = biological target: Parathyroid hormone/parathyroid hormone-related peptide receptor (Homo sapiens) (UniProt Q03431); assay: qHTS for PTHR1 Agonists: Optimization Screen against the NCGC LOPAC library (AID 1347079);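 note: GloSensor cAMP luminescence in HEK-293 GP2 cells expressing human PTHR1 with IBMX; 0% is about no effect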
Sequence of Parathyroid hormone/parathyroid hormone-related peptide receptor (Homo sapiens) (Q03431 whole entry, looked up): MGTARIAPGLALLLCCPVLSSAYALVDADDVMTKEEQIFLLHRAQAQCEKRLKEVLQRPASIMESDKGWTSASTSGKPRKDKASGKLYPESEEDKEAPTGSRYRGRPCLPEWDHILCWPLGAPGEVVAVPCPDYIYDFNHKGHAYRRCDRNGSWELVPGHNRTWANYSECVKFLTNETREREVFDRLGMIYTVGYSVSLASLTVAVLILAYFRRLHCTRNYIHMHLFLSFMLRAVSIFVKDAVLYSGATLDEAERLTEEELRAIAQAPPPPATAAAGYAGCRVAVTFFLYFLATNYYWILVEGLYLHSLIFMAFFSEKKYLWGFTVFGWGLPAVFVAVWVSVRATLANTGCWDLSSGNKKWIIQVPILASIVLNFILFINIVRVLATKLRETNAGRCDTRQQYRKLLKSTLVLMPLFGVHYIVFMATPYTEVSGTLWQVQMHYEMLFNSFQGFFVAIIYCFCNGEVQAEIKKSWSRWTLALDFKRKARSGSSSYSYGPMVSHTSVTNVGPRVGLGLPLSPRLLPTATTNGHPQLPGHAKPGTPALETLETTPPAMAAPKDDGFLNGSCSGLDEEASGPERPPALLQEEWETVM
Procedure, shortened: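 HEK-293 GP2 cells, PTHR1 + GloSensor cAMP; 3000 cells/well, o/n. Luciferin + IBMX 0.5mM each (stock), 1 hr 37C. Cpd titration, 1 hr 37C. Lum after 15 min RT. Ctrl M-PTH(1-15) top 10uM.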

[11] = qHTS for Inhibitors of the Functional Ribonucleoprotein Complex (vRNP) of Lassa (LASV) Arenavirus: LASV Primary Screen - GLuc reporter signal (AID 1347082; calls by dose curve; tested in HEK293 reporter line; note: series mostly up to about 57 µM; % is set by controls: 0 for no effect and ±100 for the full control effect; nearly all actives have a fitted effect of over 60% in size)
[12] = qHTS for Inhibitors of the Functional Ribonucleoprotein Complex (vRNP) of Lassa (LASV) Arenavirus: Viability assay - alamar blue signal for LASV Primary Screen (AID 1347083; calls by dose curve; tested in HEK293 reporter line; note: series mostly up to about 57 µM; % is set by controls: 0 for no effect and ±100 for the full control effect; nearly all actives have a fitted effect of over 80% in size)
[13] = qHTS for Inhibitors of the Functional Ribonucleoprotein Complex (vRNP) of Lymphocytic Choriomeningitis Arenaviruses (LCMV): Viability assay - alamar blue signal for LCMV Primary Screen (AID 1347085; calls by dose curve; tested in HEK293 reporter line; note: series mostly up to about 57 µM; % is set by controls: 0 for no effect and ±100 for the full control effect; nearly all actives have a fitted effect of over 80% in size)
[14] = biological target: Lysine-specific demethylase 5B (Homo sapiens) (UniProt Q9UGL1); assay: Optimization screen for KDM5B Histone Demethylases FDH coupled qHTS against the LOPAC library (AID 1347166); note: 0% is about no effect
Sequence of Lysine-specific demethylase 5B (Homo sapiens) (Q9UGL1 whole entry, looked up): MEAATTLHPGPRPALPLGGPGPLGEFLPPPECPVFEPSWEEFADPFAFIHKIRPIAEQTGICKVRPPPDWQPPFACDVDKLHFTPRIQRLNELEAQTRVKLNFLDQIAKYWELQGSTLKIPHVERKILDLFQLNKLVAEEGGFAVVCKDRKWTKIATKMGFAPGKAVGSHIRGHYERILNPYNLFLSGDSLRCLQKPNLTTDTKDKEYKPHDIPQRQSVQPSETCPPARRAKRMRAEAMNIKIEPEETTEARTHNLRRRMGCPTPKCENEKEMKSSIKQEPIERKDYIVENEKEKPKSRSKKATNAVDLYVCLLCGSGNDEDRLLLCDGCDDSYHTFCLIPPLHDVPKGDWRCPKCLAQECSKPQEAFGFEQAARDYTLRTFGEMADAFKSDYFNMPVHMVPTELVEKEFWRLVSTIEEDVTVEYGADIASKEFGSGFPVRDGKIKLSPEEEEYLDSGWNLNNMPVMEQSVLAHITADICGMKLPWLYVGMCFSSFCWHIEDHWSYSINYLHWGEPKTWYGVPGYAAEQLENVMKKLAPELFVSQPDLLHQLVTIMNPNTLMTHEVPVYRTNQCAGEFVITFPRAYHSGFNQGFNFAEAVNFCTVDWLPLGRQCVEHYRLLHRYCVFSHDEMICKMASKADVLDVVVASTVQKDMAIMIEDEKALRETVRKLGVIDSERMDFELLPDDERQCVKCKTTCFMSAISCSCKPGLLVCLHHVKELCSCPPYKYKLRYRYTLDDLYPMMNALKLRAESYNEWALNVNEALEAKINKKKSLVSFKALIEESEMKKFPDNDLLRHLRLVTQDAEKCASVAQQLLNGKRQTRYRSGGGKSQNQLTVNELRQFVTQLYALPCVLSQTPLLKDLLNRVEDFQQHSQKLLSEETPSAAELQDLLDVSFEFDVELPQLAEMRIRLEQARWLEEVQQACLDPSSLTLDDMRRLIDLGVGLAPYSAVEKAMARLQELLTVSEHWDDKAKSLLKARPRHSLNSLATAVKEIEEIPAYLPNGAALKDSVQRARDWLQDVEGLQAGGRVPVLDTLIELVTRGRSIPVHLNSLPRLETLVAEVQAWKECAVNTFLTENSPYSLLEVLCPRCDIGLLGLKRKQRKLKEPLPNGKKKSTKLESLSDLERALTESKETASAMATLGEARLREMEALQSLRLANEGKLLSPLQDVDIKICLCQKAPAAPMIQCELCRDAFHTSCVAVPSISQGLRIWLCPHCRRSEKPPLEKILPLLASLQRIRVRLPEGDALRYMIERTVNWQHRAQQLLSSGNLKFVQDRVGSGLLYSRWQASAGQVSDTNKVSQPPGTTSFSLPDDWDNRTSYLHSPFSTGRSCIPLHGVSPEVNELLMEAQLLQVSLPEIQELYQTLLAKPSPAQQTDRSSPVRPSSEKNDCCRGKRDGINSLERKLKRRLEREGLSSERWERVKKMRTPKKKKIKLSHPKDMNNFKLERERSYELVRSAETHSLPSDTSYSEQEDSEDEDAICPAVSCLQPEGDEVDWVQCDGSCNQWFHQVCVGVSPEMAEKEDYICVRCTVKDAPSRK
Procedure, shortened: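 KDM5BDeltaAP (200nM final) in 50mM HEPES pH 7.5, 0.01% Tween-20 was preincubated with compound for 10 min at room temperature. A substrate mix of 12.5uM H3K4Me3, 25uM a-ketoglutarate, ascorbate, Fe2+, NAD+ and formaldehyde dehydrogenase was then added. NADH fluorescence (340/450 nm) was read initially and after 30 min.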

[15] = Validation qHTS assay for inhibitors of Activation Induced Cytidine Deaminase (AID): UDG Counterscreen signal (AID 1347427); note: 0% is about no effect
Procedure, shortened: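 Fluorescence at 560 nm excitation, 665 nm emission reports UDG signal after 250 mM NaOH (2x) addition and 30 min. Enzymes (AID 1 uM, UDG 2 U/mL, at 4/3x) preincubated 10 min with compound, then 4 h with 4x 250 nM DJC20/DJC23 substrate at room temperature.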

[16] = biological target: Single-stranded DNA cytosine deaminase (Homo sapiens) (UniProt Q9GZX7); assay: Validation qHTS assay for inhibitors of Activation Induced Cytidine Deaminase (AID): AID signal (AID 1347429); note: % is set by controls: 0 for no effect and ±100 for the full control effect
Sequence of Single-stranded DNA cytosine deaminase (Homo sapiens) (Q9GZX7 whole entry, looked up): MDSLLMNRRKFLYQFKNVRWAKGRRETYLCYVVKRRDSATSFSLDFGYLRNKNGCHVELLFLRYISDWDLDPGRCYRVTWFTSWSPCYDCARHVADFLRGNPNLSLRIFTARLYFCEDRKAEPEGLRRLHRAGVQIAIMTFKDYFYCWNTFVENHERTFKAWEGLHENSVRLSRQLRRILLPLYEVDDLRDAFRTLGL
Procedure, shortened: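 Compounds (final up to 114 uM) preincubated with AID plus UDG; 250 nM DJC20/DJC23 substrate mix (4x stock) added, 4 hr at room temperature, then NaOH, 30 min. Read 1 fluorescence at 540 nm excitation, 590 nm emission.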

[17] = Primary qHTS for inhibitors of La Crosse Virus (LACV) - induced cell death in SH-SY5Y cells (AID 1508616);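 note: top concentration of the series differs between compounds; 0% = infected DMSO wells and 100% = uninfected DMSO wells; higher means more rescue of cells from virus-induced death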
Procedure, shortened: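 Rescue of virus-induced death was read as ATPLite luminescence after 6 days at 37C, scaled between DMSO wells with LACV and without virus. Cells were SH-SY5Y, 6000/well, infected at 0.01 MOI after compound addition.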

[18] = Primary qHTS for small molecule stabilizers of the endoplasmic reticulum resident proteome: Secreted ER Calcium Modulated Protein (SERCaMP) assay (AID 1508630); note: % is set by controls: 0 for no effect and ±100 for the full control effect
Procedure, shortened: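 The SH-SY5Y reporter protocol was run at 3 concentrations up to 38.3 uM (primary) or 11 concentrations (follow-up): 16 h compound, 100 nM thapsigargin for 4 h, then extracellular luciferase luminescence.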

O=[N+]([O-])c1ccc(O[C@@H]2O[C@H](CO)[C@@H](O)[C@H](O)[C@H]2F)c([N+](=O)[O-])c1
inactive: outcome [1] | outcome [2] | outcome [3] | outcome [4] | outcome [5] | max response [6] 12.9% | outcome [7] | outcome [8] | outcome [9] | outcome [10] | Potency [11] | Potency [12] | Potency [13] | outcome [14] | outcome [15] | outcome [16] | outcome [17] | Potency [18]
